Experimental data reported in PubChem BioAssay (NCI).
Compounds without any hit were thinned out: in the full panel of roughly 83,000, 20% have a hit.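 96-well plates, one dose, 48 hours. Percent growth reported; active if below 10.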 Active and inactive are the calls of the source.

System: NCI-H460 lung
Test: NCI-60 one-dose screen, 48 h (100 = growth as untreated, 0 = no growth, -100 = all killed)
Conditions: 10 µM unless noted

Row | SMILES | growth
1 | CCOC(=O)c1ccccc1-c1c2ccc(=[N+](C)C)cc-2oc2cc(N(C)C)ccc12 | 3.9% (active)
2 | O=C(Nc1ncc(Cc2cc(C(F)(F)F)ccc2Cl)s1)c1cccs1 | 32.2% (inactive)
3 | Clc1ccccc1-c1cnn2cc(-c3ccccc3)cnc12 | 75.3% (inactive)
4 | NC1(CO)COC(c2ccccc2)OC1 (centres undefined) | 108% (inactive)
5 | COc1cc(OC)cc(-c2ccc(-c3ccc(C(=N)N)o3)o2)c1 | 6.91% (active)
6 | CN1CCN(Cc2ccc(NC(=O)c3cncc(C#Cc4cnc5ccc(Cl)nn45)c3)cc2C(F)(F)F)CC1 | -47.3% (active)
7 | NS(=O)(=O)c1ccc(NC(=O)/C(=C\c2ccc(Cl)cc2Cl)NC(=O)c2ccccc2)cc1 | 105% (inactive)
8 | C/C=C(/C)n1cnc2c(Nc3ccccn3)nc(Cl)nc21 | 103% (inactive)
9 | CS(=O)(=O)Nc1cc(-c2ccc3ncc(C#N)c(Nc4ccc(F)c(Cl)c4)c3c2)cnc1Cl | 6.16% (active)
10 | CNC(=O)c1cc(Oc2cccc3nc(NC(=O)Nc4cc(C(F)(F)F)ccc4Cl)ccc23)ccn1 | 101% (inactive)
11 | CN1CCN(Cc2ccc(NC(=O)c3cncc(C#Cc4cnc(N)c5ccc(F)cc45)c3)cc2C(F)(F)F)CC1 | -15.9% (active)
12 | CCN1CCN(CC(=O)Nc2nc3ccc(NCc4ccc(F)cc4)cc3s2)CC1 | 98.8% (inactive)
13 | COc1ccc(NC(=O)Nc2ccc(OCCCCCC(=O)NO)cc2)cc1 | 96.3% (inactive)
14 | CNC1=CC(=O)c2c(C(=O)OC)c(C)[n+]([O-])c(C)c2C1=O | 28.2% (inactive)
